# IL1B secr inh – inhibitors of inflammasome signaling (IL-1 beta secretion); THP-1 LPS/ATP IL-1B secretion, AlphaLISA, 16 h; active compounds read low; activity change, % at 57.5 µM; actives 4.7% (n = 360,000); in the data active means activity change below about -50%; inconclusive means mostly about -30% to -49%
#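 THP-1 cells pretreated 1 hr with compounds (up to 57.5 uM final), then stimulated with LPS (250 ng/mL final) plus ATP (1.25 mM final); secreted IL-1B measured by AlphaLISA after 16 hr, decreased signal indicating inhibition.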
# HT1080 IDH1KD tx – HT-1080 IDH1 knockdown cell toxicity (counter line) | HT-1080 IDH1 knockdown viability, ATP luminescence, 48 h | Potency, µM (series often up to 46.1 µM), without a hit: at the top dose activity, negative = toxicity, most hits filed as cytotoxic | actives 2% (n = 360,000);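 further: potency means the concentration at half of the fitted maximal effect; 0% = DMSO wells and -100% = cell-free medium wells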
#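 After a 2 h attachment period, IDH1KD HT-1080 cells took pin-transferred compound for 48 h at 37 °C; ATP-based luminescence after 10 min room-temperature reagent incubation reported viability.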
# HT1080-NT tox – kills 2HG-producing HT-1080-NT fibrosarcoma cells; HT-1080-NT fibrosarcoma viability, CellTiter-Glo ATP luminescence, 48 h; Potency, µM (top dose mostly 46.1 µM), for the others: at the top dose activity, negative = less viability, actives largely listed as cytotoxic; actives 1.6% (n = 360,000);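 further: NT is the 2HG producing partner of a matched IDH1 knockdown line; potency means the concentration at half of the fitted maximal effect; 0% = DMSO-treated cells and -100% = media-only wells without cells; nearly all actives have a fitted effect of over 55% in size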
#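 Compounds were tested in concentration-response format on HT-1080-NT cells for 48 hours at 37 degrees C. Cell viability came from CellTiter-Glo luminescence; curves were classified by r2, response magnitude and activity.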
# uPA surface inh – cell surface uPA generation inhibition. actives 0.31% (n = 330,000). Potency, µM (titrated, usually from 38.3 µM), inactives show top-dose activity change, negative = inhibition, actives largely listed as inhibitors. cell surface uPA generation assay, qHTS; active means well fitted inhibition curve with a large enough effect; inconclusive means small, poorly fitted or top-dose-only effect; inactive means no such curve, though single readings can be large or run the other way; tested in mouse RAW 264.7 cells; further: potency means the concentration at half of the fitted maximal effect; nearly all actives have a fitted effect of over 55% in size
# TDP1 cell noCPT – qHTS for Inhibitors of human tyrosyl-DNA phosphodiesterase 1 (TDP1): qHTS in cells in absence of CPT; DT40 Tdp1-/- hTDP1 cells, no CPT, ATP luminescence, 48 h; Potency, µM (top dose mostly 46.2 µM), inactives show top-dose activity change, negative = growth inhibition, hits mostly inhibitors; actives 15% (n = 420,000); AID 686978, 2013; further: potency means the concentration at half of the fitted maximal effect; nearly all actives have a fitted effect of over 55% in size
#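 Luminescent ATP content (CellTiter-Glo) served as the growth readout. Knockout chicken DT40 cells expressing human TDP1 were exposed to compounds without camptothecin for a minimum 48 hr at 37 °C.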
# TDP1 cell CPT – DT40-hTDP1 cell growth loss with CPT | Potency, µM (highest dose often 46.2 µM), inactives show at the top dose activity change, negative = growth inhibition, usual class: inhibitors | actives 12% (n = 420,000) | chicken DT40 Tdp1-/-;hTDP1 cells + 20 nM CPT, ATP luminescence, 48 h | AID 686979; further: potency means the concentration at half of the fitted maximal effect; nearly all actives have a fitted effect of over 55% in size
#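 Chicken DT40 Tdp1-/- cells complemented with human TDP1, 400 cells/well, exposed to compounds plus 20 nM camptothecin for at least 48 h at 37 C; viability read as ATP content by CellTiter-Glo luminescence.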
# Starred values were filed as active, the others as inactive; u = inconclusive; x = not tested or not shown; [ ] = dose if it differs, or a comment. Sampled rows, rich in hits. Any-hit rate of the full collection: about 19%. Unless noted, the call rests on the fitted dose curve; in most records, active means well fitted curve in the direction sought with a large enough effect; inconclusive means small, poorly fitted or top-dose-only effect, or another doubt; inactive means no such curve, though single readings can be large; an effect the other way counts as inactive or inconclusive. Unless noted, on the % scale 0 is the no-effect control and ±100 the full control effect.
SMILES,IL1B secr inh,HT1080 IDH1KD tx,HT1080-NT tox,uPA surface inh,TDP1 cell noCPT,TDP1 cell CPT
COc1ccc2oc(=Nc3ccccc3)c(-c3nc4ccccc4[nH]3)cc2c1,-0.9,-11.6%,-3.9%,-8.8%,u,10.3µM*
COC1=CC(=O)C(C2CC(=O)c3c(O)cc(O)cc3O2)=CC1=O (configuration not stated),-96.9*,-3.0%,4.2%,-11.3%,2.59µM*,3.66µM*
CC1=CC(C)(C)N(C(=O)CN2C(=O)c3ccccc3C2=O)c2ccccc21,1.2,0.8%,9.7%,-3.6%,u,u
Cc1ccc(S(=O)(=O)c2cccc(S(=O)(=O)N3CCOCC3)c2)cc1S(=O)(=O)N1CCOCC1,-3.9,-2.0%,-1.7%,0.7%,u,-8.7%
N#C/C(=C\c1ccc(Cl)c([N+](=O)[O-])c1)c1ccccn1,-96.8*,10.3µM*,14.6µM*,-18.0%,20.6µM*,20.6µM*
Cn1cccc1-c1cc2n(n1)CCC(=O)N2CCCC(=O)NCc1cccc(Cl)c1,x,x,x,x,-24.4%,-29.3%
O=S(=O)(/C=C/C=C/S(=O)(=O)c1ccccc1)c1ccccc1,-101.4*,1.3µM*,u,4.4%,0.0461µM*,0.0259µM*
OC[C@@H]1[C@@H](c2ccc(Cl)cc2)C(c2ccccc2)=NN1c1ccccc1,u,u,u,19.8%,16.4µM*,u
COc1ccc(N2CCN(C(=O)c3c4c(nc5ccccc35)C(=O)N(C3CCCCC3)C4)CC2)cc1,x,x,x,x,16.4µM*,14.6µM*
Cc1nc(Nc2cc(F)ccc2C)c2nnn(Cc3ccccc3)c2n1,u,-18.3%,-7.6%,-0.9%,20.6µM*,u
COc1ccc(NC(=O)CN2CCN(S(=O)(=O)c3ccc(Cl)cc3)CC2)cc1,0.0,-10.0%,6.5%,-3.4%,u,-28.7%
COc1cc(/C=C/C(=O)OCC(=O)Nc2ccc(C)c(S(=O)(=O)N3CCCCC3)c2)ccc1O,-13.8,-28.2%,u,-4.3%,25.9µM*,u
CCc1cnc2c(c1SCc1c(F)cccc1Cl)c(=O)n(C)c(=O)n2C,x,x,x,x,25.9µM*,14.6µM*
CCCN(CCC)c1cc(C)nc2nc(-c3ccc(Cl)cc3)nn12,x,x,x,x,-15.2%,-11.8%
O=[N+]([O-])c1nn(-c2ccc3c(c2)OCCO3)n(O)c1=Nc1ccc(Cl)cc1,u,-3.2%,-28.6%,-13.2%,16.4µM*,23.1µM*
O=S(=O)(Nc1cccc(C(F)(F)F)c1)c1ccc(NS(=O)(=O)c2ccc3c(c2)OCCO3)cc1,x,x,x,x,1.1%,-27.2%
Cc1ccnc(NC(=O)c2ccc(S(=O)(=O)N3CCC(C)CC3)cc2)c1,u,-0.6%,-2.2%,-5.4%,-26.5%,-3.9%
COc1cc(NC(=O)c2ccc(Cl)cc2)c(OC)cc1NC(=O)CN1CCCCC1,-83.9*,u,u,3.2%,18.4µM*,u
Cc1ccccc1CN1CCc2c(OCC(=O)N3CCCc4ccccc43)cccc2C1=O,u,u,u,-14.0%,18.4µM*,18.4µM*
C[C@H]1CCCCO[C@@H](CN(C)S(=O)(=O)c2ccc(F)cc2)[C@@H](C)CN([C@@H](C)CO)C(=O)c2cc(NC(=O)Nc3ccc4c(c3)OCO4)ccc2O1,-27.3,-3.7%,-4.7%,x,9.2µM*,18.4µM*
COc1ccc(NC(=O)/C(C#N)=C/c2ccc(-c3ccc(Cl)c(C(=O)O)c3)o2)cc1,5.6,7.5%,17.7%,u,u,18.4µM*
CC(C)(C)Cc1c(-c2cccc(Br)c2)nc2ccc(Cl)cn12,-0.3,2.9%,10.2%,x,u,u
CCOc1ccc(S(=O)(=O)Nc2cccc(C)c2)c2cccnc12,60.1,-11.3%,-5.3%,0.4%,18.4µM*,11.6µM*
Cc1ccc(N2CCN(c3cc(C)nc4nc(C)nn34)CC2)c(C)c1,-3.8,14.5%,29.4%,7.6%,u,6.1%
C[C@H](CO)N1C[C@H](C)[C@@H](CN(C)Cc2ccc(Oc3ccccc3)cc2)Oc2cc(Br)ccc2S1(=O)=O,-1.9,u,u,x,11.6µM*,23.1µM*
SMILES,IL1B secr inh,HT1080 IDH1KD tx,HT1080-NT tox,uPA surface inh,TDP1 cell noCPT,TDP1 cell CPT
CC1CCCCC1NC(=O)COC(=O)c1c2c(nc3ccccc13)/C(=C/c1ccco1)CC2 (configuration not stated),-15.0,-6.3%,-6.0%,2.1%,14.6µM*,16.4µM*
c1cc2c3c(cccc3c1)NC1(CCCCCC1)N2,-2.5,-1.4%,-5.8%,0.9%,11.6µM*,u
COc1ccc(-n2nc(C(=O)NCC(=O)Nc3cc(OC)c(OC)c(OC)c3)c3ccccc3c2=O)cc1OC,72.1,-0.9%,u,2.0%,u,4.2%
COc1ccc(CN2C[C@H](Cc3ccccc3)[C@@H](CC(=O)Nc3ccccc3)C2=O)cc1,6.2,-8.4%,-25.4%,0.4%,15.8µM*,22.4µM*
Cc1ccc(NC(=O)c2nc(S(C)(=O)=O)ncc2N(Cc2ccco2)Cc2ccco2)cc1,x,x,x,x,11.6µM*,8.2µM*
CCc1nc2ccc(C(=O)NCCOc3ccc(OC)cc3)cn2c1N(CC)Cc1ccc(OC)c(OC)c1,u,-10.4%,-28.6%,x,20.6µM*,20.6µM*
Cc1ccc(NC(=O)c2ccc(NCCN)c([N+](=O)[O-])c2)cc1,-8.8,-0.1%,-2.8%,-3.7%,u,u
COCCNC(=O)c1c(N)n(-c2ccccc2)c2nc3ccccc3nc12,u,12.4%,-3.0%,11.6%,-24.6%,-28.6%
CC(=O)Nc1ccc(N2CCN(C(=O)c3cccs3)CC2)cc1,-15.8,14.5%,19.1%,2.2%,6.1%,5.4%
COc1cccc(C2=NNC(=NCc3ccccc3)SC2)c1,-7.1,-28.9%,-7.3%,-9.2%,u,u
O=C(Cc1cccs1)NCc1ccc(F)cc1,-1.2,2.6%,9.1%,-2.5%,-0.4%,7.6%
O=C1NC[C@@H](CCCCN2C[C@H](Cc3ccc(O)cc3)N(Cc3ccccc3)C(=O)C2=O)N(Cc2ccccc2)C1=O,-1.4,13.8%,17.9%,x,-5.2%,-8.1%
CC1(Cc2ccc(C(F)(F)F)o2)C(=O)Nc2cc(-c3ccc(F)cc3F)ccc21 (configuration not stated),-64.3*,u,u,x,4.61µM*,u
CCCCCCCc1ccc(C2NC(=S)NC3=C2C(=O)c2ccccc23)cc1 (configuration not stated),9.3,3.3%,3.4%,1.9%,u,16.4µM*
Cc1ccc(C)c(N2CCN(S(=O)(=O)c3ccc4c(c3)C(C)(C)C(=O)N4C)CC2)c1,1.5,-6.9%,-11.5%,4.3%,23.1µM*,u
CCCCC(=O)N(C)c1c(CC)nc2c(OCC(=O)c3ccc(F)cc3)cccn12,-3.6,5.2%,-3.2%,x,u,u
Cn1nnnc1SCC(=O)Nc1cc(S(=O)(=O)N2CCCC2)ccc1Cl,-6.0,5.6%,4.5%,2.1%,0.0%,8.7%
CCOC(=O)CNc1nc(C(C)(C)C)nc2c1nnn2Cc1ccccc1Cl,15.8,-20.2%,-1.9%,x,25.9µM*,u
CC(C)(C)OC(=O)N(CC1CCNCC1)C(=O)c1[nH]c(C(F)(F)F)nc1-c1ccccc1,-27.0,0.4%,8.5%,x,-8.9%,-3.3%
